Measurements: the supplement of paper PMC10338343
± gives the standard deviation.

System: MILI (PIWIL2) piRISC loaded with piRNA #1 (26 nt)
Assay: pre-steady-state target cleavage rate (min^-1); guide: piRNA #1 5'p-UGAGGUAGUAGGUUGUAUAGUAUCCA; MIWI and MILI are mouse PIWI proteins and EfPiwi is from a freshwater sponge; tags in brackets are library labels; higher = faster piRNA-guided slicing of the target
Settings: auxiliary factor: 500 nM mouse GTSF1
Outline: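 In Cleave-'n-Seq, a transcribed, DNA-blocked target RNA library (0.1 nM) was combined with 1 nM active affinity-purified piRISC bearing one synthetic guide, with or without 500 nM GTSF1 partner protein. Reactions ran in HEPES–potassium acetate buffer at 33 °C for 0–8 or 0–960 min. Uncleaved targets were sequenced and normalised to depth and to weakly complementary targets, three trials were pooled, and k3 was capped at 0.0001 min^-1. The pre-steady-state cleavage rate was obtained by fitting a burst-and-steady-state model.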

Row | Sequence | pre-steady-state target cleavage rate
1 | GGAGUGCAUACUAUAGAACCUACUACCUCA | 0.177 ± 0.013
2 | GGAGACCAUACAAUUCAACCUACUACCUCA | 0.13 ± 0.013
3 | GGAGACCUAUGAAUACAAACUACUACCUCA | 0.0186 ± 0.0035
4 | GGAGACCUUAUUAUACAACCUACUACCUCA | 0.14 ± 0.011
5 | GGAGUGGAUUCUAUACAACGUACUACCUCA | 0.0287 ± 0.0031
6 | GGAGACCUAUGUAUACAACCGUACUACCUCA | 0.00758 ± 0.0041
7 | GGAGACCUAUAUAUACAACCUACUACCUCA | 0.0406 ± 0.0075
8 | GGAGACCUAUGUAUACAACCUACUACCAUCA | 0.0684 ± 0.01
9 | GGAGACCUAUCUAUACAACCUACUACCAUCA | 0.123 ± 0.016
10 | GGAGACCUAUGUAUACAACCUACUACCACA | 0.0991 ± 0.01
11 | GGAGACCUAACUAAACAACCUACUAGCUCA | 0.0613 ± 0.018
12 | GGAGACCUAUGUAUUCAACCUACUACCUGA | 0.0167 ± 0.0046
13 | GGAGACCUAUCUAAAGAACCUACUACCUCA | 0.0183 ± 0.0054
14 | GGAGACCUAUGAUAUGUACCAUCUACCUCA | < 0.0001
15 | GGAGACCUAUGAUAUGUUCCUACUACACUCA | < 0.0001
16 | GGAGACCUAUCUAUACAAGCUACUUCCUCA | 0.164 ± 0.015
17 | GGAGACCUUAGUAUACAACCUACUAGCUCA | 0.00944 ± 0.0043
18 | GGAGACCUAUCUUUACAACCUACUACGUCA | 0.0265 ± 0.0062
19 | GGAGUGGAUACUAUAGAAGCUACUACCUCA | 0.19 ± 0.011
20 | GGAGACCUUACUAUAGAAGCUACUACCUCA | 0.134 ± 0.015

Row | Sequence | pre-steady-state target cleavage rate
21 | GGAGACCUAUGAUUACAUCCUACUACCUCA | 0.0102 ± 0.0027
22 | GGAGACCUUACUAUCAACCUACUACCUCA | 0.0728 ± 0.0079
23 | GGAGUGGAAACUAUACAACCUACAACCUCA | 0.0962 ± 0.023
24 | GGAGACCUAUGAAUACAAGCUACUACCUCA | 0.0349 ± 0.0069
25 | GGAGACCUAUGAUUACAAGCUACUAGCUCA | 0.00635 ± 0.0034
26 | GGAGACCUAACUAAACAACCUACUUCCUCA | 0.0346 ± 0.013
27 | GGAGACCUUACUAUACAACCUACAUCCUCA | 0.0472 ± 0.0095
28 | GGAGACGAUACUAAACAACCUACUACCACA | 0.214 ± 0.019
29 | GGAGACCAUAGUAUACAAGCUACUACCUCA | 0.16 ± 0.015
30 | GGAGACCUAUGUACUACAACCUACUACCUCA | 0.00901 ± 0.0026
31 | GGAGACCUUACUAUACAACCAUCUACCUCA | 0.00422 ± 0.0032
32 | GGAGACCUAUCUAUACAACCUACUAGCACA | 0.0357 ± 0.012
33 | GGAGACCUAUGAUUACAACCUACUACGCUCA | 0.0104 ± 0.0039
34 | GGAGACCUAUGAAUACAACCUACUACCCUCA | 0.00533 ± 0.0019
35 | GGAGACCUAACAAUACAACGUACUACCUCA | 0.00908 ± 0.0045
36 | GGAGACCUAUGUAUACAACCGACUACCUCA | 0.00448 ± 0.0021
37 | GGAGACGUUACUAUACAAGCUACUACCUCA | 0.216 ± 0.017
38 | GGAGACCAUACAAUACAACCUAGUACCUCA | 0.0587 ± 0.011
39 | GGAGUGGAUACUAAAGAACCUACUACCUCA | 0.167 ± 0.011
40 | GGAGACGAUACUUUACUACCUACUACCUCA | 0.179 ± 0.012
